TGFb inhibitor – TGF-b pathway inhibition; HepG2 CAGA-GFP TGF-b/SMAD3 reporter, GFP fluorescence, 18 h; TGF-beta stimulated, 500 pg/mL final; Potency, µM (top dose mostly 46.1 µM), most hits filed as inhibitors; hit rate 1.2% among 410,000; AID 588855; note: nearly all actives have a fitted effect of over 65% in size
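Cell-based qHTS in HEPG2 carrying a CAGA-GFP Smad reporter; compounds added before 500 pg/mL final TGF-beta, 18 h incubation at 37 degrees C, GFP fluorescence quantified per cell by imaging cytometry.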
S-ASM inh – blocks human secretory acid sphingomyelinase | AID 504937 | P17405 | hit rate 0.006% among 340,000 | placental ASM, HMU-PC fluorogenic substrate, 60 min | Potency, µM (highest dose often 57.5 µM), hits mostly inhibitors
Target sequence (P17405 47-631 limits assumed): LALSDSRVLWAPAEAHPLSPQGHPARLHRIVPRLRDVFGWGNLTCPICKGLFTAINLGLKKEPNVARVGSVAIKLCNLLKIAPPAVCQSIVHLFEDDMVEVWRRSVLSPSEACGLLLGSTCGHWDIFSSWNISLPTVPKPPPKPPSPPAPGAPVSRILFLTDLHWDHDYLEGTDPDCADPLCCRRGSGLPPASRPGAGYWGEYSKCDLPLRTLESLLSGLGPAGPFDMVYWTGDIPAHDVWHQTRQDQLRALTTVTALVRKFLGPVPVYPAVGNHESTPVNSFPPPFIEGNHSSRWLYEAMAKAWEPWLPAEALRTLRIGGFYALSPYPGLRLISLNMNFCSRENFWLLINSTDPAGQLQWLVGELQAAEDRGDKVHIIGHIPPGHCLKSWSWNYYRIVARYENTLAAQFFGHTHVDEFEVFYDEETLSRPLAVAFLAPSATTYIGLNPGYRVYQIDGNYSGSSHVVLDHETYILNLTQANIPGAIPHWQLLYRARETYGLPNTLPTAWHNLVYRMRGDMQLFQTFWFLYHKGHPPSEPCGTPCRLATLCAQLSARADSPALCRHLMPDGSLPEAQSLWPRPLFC
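Human placenta-derived ASM enzyme was preincubated with compound for 10 minutes at room temperature, then given fluorogenic substrate HMU-PC0 (9 uM final) for 60 minutes at 37 °C; a pH 10 stop preceded fluorescence reading at Ex 386/Em 447 nm.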
HepG2 viability – HepG2 cytotoxicity, counter-screen for TGF-b inhibitors; HepG2 CAGA-GFP viability, ATP luminescence, 18 h; hit rate 0.76% among 410,000; Potency, µM (doses to about 46.1 µM), most hits filed as cytotoxic
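CellTiter-Glo luminescence gave cytotoxicity after 18 hours at 37 degrees C. The cells were HepG2 CAGA-GFP in 1% FBS DMEM, stimulated with 500 pg/mL TGF-beta after compound addition. %Activity was normalised to no-cell wells (complete cell-killing) and DMSO (no toxicity), and curves were fitted and classified.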
IL1B secr inh – inhibitors of inflammasome signaling (IL-1 beta secretion); activity change, % at 57.5 µM; AID 743279; hit rate 4.7% among 360,000; THP-1 LPS/ATP IL-1B secretion, AlphaLISA, 16 h; hits give low values; in the data active = activity change below about -50%; inconclusive = mostly about -30% to -49%
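Secreted IL-1B measured by AlphaLISA bead assay after 16 h compound exposure of THP-1 cells; compounds (final up to 57.5 uM) added 1 h before LPS (250 ng/mL) and ATP (1.25 mM) stimulation; lower signal means less secretion.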
DT40 TDP1 CPT – growth inhibition of DT40 Tdp1-/-;hTDP1 cells with camptothecin (screen for TDP1 inhibitors). chicken DT40 Tdp1-/-;hTDP1 cells + 20 nM CPT, ATP luminescence, 48 h. Potency, µM (highest dose often 46.2 µM), most hits filed as inhibitors. hit rate 12% among 420,000; note: nearly all actives have a fitted effect of over 55% in size
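Chicken DT40 Tdp1-/- cells complemented with human TDP1, 400 cells/well, exposed to compounds plus 20 nM camptothecin for at least 48 h at 37 C; viability read as ATP content by CellTiter-Glo luminescence.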
TDP1 cell noCPT – qHTS for Inhibitors of human tyrosyl-DNA phosphodiesterase 1 (TDP1): qHTS in cells in absence of CPT. DT40 Tdp1-/- hTDP1 cells, no CPT, ATP luminescence, 48 h. Potency, µM (highest dose often 46.2 µM), actives largely listed as inhibitors. hit rate 15% among 420,000. AID 686978, 2013; note: nearly all actives have a fitted effect of over 55% in size
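No-CPT arm: Tdp1-/-;hTDP1 DT40 cells (400/well) plus compounds, incubated ≥48 hr at 37 °C. Readout CellTiter-Glo luminescence.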
Large screens that a line does not name were inactive. In the library only some 19% were active in any assay of this set; here they are far more common. Unless noted, calls come from the whole dose curve; as a rule, active = well fitted curve in the direction sought with a large enough effect; inconclusive = small, poorly fitted or top-dose-only effect, or another doubt; inactive = no such curve, though single readings can be large; an effect the other way counts as inactive or inconclusive.

CC(=O)C1=C(O)C(=O)N(C)C1c1ccccc1[N+](=O)[O-] (stereo not drawn)	none
O=C(NCCC1CCCCN1S(=O)(=O)c1ccccc1)C(=O)Nc1ccccc1F (stereo not drawn)	DT40 TDP1 CPT 18.4µM, TDP1 cell noCPT 23.1µM (no result: S-ASM inh)
Cc1ccc(S(=O)(=O)N2CCCN(C(=O)c3cc4ccccc4[nH]3)CC2)cc1	TGFb inhibitor inconclusive, IL1B secr inh -61.4, TDP1 cell noCPT inconclusive
Cc1ccc(NC(=O)Nc2nnc(SCC(=O)N3CCCCC3)s2)cc1	DT40 TDP1 CPT inconclusive, TDP1 cell noCPT inconclusive (no result: S-ASM inh, IL1B secr inh)
C=CCOc1ccc(C[C@H](N)C(=O)NC[C@H]2O[C@@H](n3cnc4c(N)ncnc43)[C@H](O)[C@@H]2O)cc1	none
CC(C)CCn1c(O)c(N=NC(=O)Cn2ccc(C(F)(F)F)n2)c2ccccc21	DT40 TDP1 CPT 21µM, TDP1 cell noCPT 23µM
CCOC(=O)c1c(NC(=O)COC(=O)c2cc(OC)c(OC)cc2[N+](=O)[O-])sc(C)c1CC	DT40 TDP1 CPT inconclusive, TDP1 cell noCPT 15µM
OC(COc1ccccc1)CN1CCC(Cc2ccccc2)CC1 (stereo not drawn)	IL1B secr inh -72.0
COCC(C)n1c(SCc2nc(N)nc(Nc3ccccc3C)n2)nc2ccccc2c1=O (stereo not drawn)	IL1B secr inh inconclusive, DT40 TDP1 CPT 16µM, TDP1 cell noCPT inconclusive
CCN(C(=O)CSc1nnc(COc2ccccc2F)n1N)c1c(N)n(Cc2ccccc2)c(=O)[nH]c1=O	none
COc1ncc2nc(-c3ccccc3)c(=O)n(Cc3cccs3)c2n1	TDP1 cell noCPT inconclusive (no result: TGFb inhibitor, S-ASM inh, HepG2 viability, IL1B secr inh)
COc1cccc(-c2cccc(-c3nc(C(=O)NCc4ccc(Oc5ccccc5)cc4)cc4c3[C@H](CCO)N(S(=O)C(C)(C)C)C4)c2)c1 (stereo partly drawn)	TGFb inhibitor inconclusive, IL1B secr inh inconclusive, DT40 TDP1 CPT inconclusive, TDP1 cell noCPT inconclusive (no result: S-ASM inh)
O=C(NCCC1CCCCN1S(=O)(=O)c1ccc(F)cc1)C(=O)Nc1ccccc1F (stereo not drawn)	DT40 TDP1 CPT inconclusive, TDP1 cell noCPT 25.9µM
COCCCN(C(=O)CSCC(=O)Nc1cccc(C)c1)c1c(N)n(Cc2ccccc2)c(=O)[nH]c1=O	none
O=C(OCc1ccccc1)N1CCC2CC1c1cc(Cl)ccc12 (stereo not drawn)	TGFb inhibitor inconclusive, IL1B secr inh inconclusive, DT40 TDP1 CPT inconclusive, TDP1 cell noCPT inconclusive
COc1cccc(/C=N/Nc2ncnc3c2ncn3Cc2ccccc2)c1O	TGFb inhibitor inconclusive, IL1B secr inh -52, DT40 TDP1 CPT 3.7µM, TDP1 cell noCPT 4.6µM
COC(=O)C1=C(C(=O)OC)[C@@H]2Nc3ccccc3[C@@]23C[C@@H](C(=O)OC)N(C(=O)COCc2ccccc2)C3=N1	TGFb inhibitor inconclusive
Cc1cc(=O)oc(C)c1C(=O)N1CCN(C(c2ccccc2)c2ccccc2)CC1	DT40 TDP1 CPT 20.6µM, TDP1 cell noCPT 29.1µM
Cc1ccc(S(=O)(=O)NCc2ccc(C(=O)NCCc3cccc(C)c3)cc2)cc1	DT40 TDP1 CPT inconclusive, TDP1 cell noCPT inconclusive (no result: S-ASM inh, IL1B secr inh)
O=C(COc1ccc(-c2nnco2)cc1)Nc1ccc(F)c(Cl)c1	TDP1 cell noCPT inconclusive
CCOC(=O)c1sc(S(C)(=O)=O)c2c1CC(C)(C)C/C2=N/O	TGFb inhibitor inconclusive, TDP1 cell noCPT inconclusive
COc1ccc(S(=O)(=O)NC2CCCC2)cc1Br	none
O=C(/C=C/c1ccc(Br)cc1)NC(=O)c1ccccc1O	TGFb inhibitor inconclusive, IL1B secr inh -94.9, TDP1 cell noCPT inconclusive
COC(=O)c1cc(OC)c(OC)cc1NC(=S)NC(=O)c1ccco1	DT40 TDP1 CPT 20.6µM, TDP1 cell noCPT 10.3µM
O=C(Cn1c(=O)c2ccccc2n(CC(=O)Nc2ccc(Cl)cc2)c1=O)NCCc1ccccc1	TGFb inhibitor inconclusive, DT40 TDP1 CPT inconclusive, TDP1 cell noCPT inconclusive (no result: S-ASM inh, IL1B secr inh)
CCn1nnc2cc(C(=O)Nc3cccc(C)c3C)ccc21	DT40 TDP1 CPT 10µM, TDP1 cell noCPT 15µM (no result: S-ASM inh, IL1B secr inh)
Cc1cccc(C(=O)OCC(=O)c2cccc(Br)c2)c1O	none
COc1ccc(CCNC(=O)c2cc(-c3cc(Cl)ccc3O)n[nH]2)cc1OC	DT40 TDP1 CPT inconclusive, TDP1 cell noCPT 12µM
Cc1ccccc1OC(=O)c1cccc(S(=O)(=O)N2CCN(C)CC2)c1	none
COc1ccc(C=O)c(-c2c(CCO)sc3ccccc23)c1	DT40 TDP1 CPT inconclusive, TDP1 cell noCPT inconclusive (no result: TGFb inhibitor, S-ASM inh, HepG2 viability)
COc1ccccc1OCCNC(=O)c1ccco1	none
O=C(Nc1ccc(-c2nc3c(ccc4ccccc43)o2)cc1)c1ccco1	DT40 TDP1 CPT inconclusive, TDP1 cell noCPT 18.4µM
Cc1cc(C)c2nc(N3C(=O)C(O)=C(C(=O)c4ccco4)C3c3cccc(O)c3)sc2c1 (stereo not drawn)	TGFb inhibitor inconclusive
O=C(Cn1nc(C(F)F)cc1C(F)F)NNC(=S)Nc1ccc([N+](=O)[O-])cc1	none
Cc1nc2ccc(C(=O)OCC(=O)N(C)c3ccccc3)cc2nc1C	DT40 TDP1 CPT inconclusive, TDP1 cell noCPT inconclusive
Nc1c(C(=O)Nc2ccc3c(c2)OCCO3)nnn1Cc1cccc(Br)c1	IL1B secr inh -51, DT40 TDP1 CPT inconclusive, TDP1 cell noCPT 23µM
Cc1ccc2nc(SC(C(=O)c3ccccc3)c3ccccc3)nc(C)c2c1 (stereo not drawn)	DT40 TDP1 CPT inconclusive, TDP1 cell noCPT 15µM
COc1cccc(NC(=S)NN2CCN(C)CC2)c1	DT40 TDP1 CPT 29.1µM
COC(=O)c1cc(=O)n(Cc2ccc3c(c2)OCO3)c(=Nc2ccccc2)s1	TDP1 cell noCPT inconclusive
Clc1cccc(Nc2nc(-c3ccncc3)cs2)c1	IL1B secr inh -61, DT40 TDP1 CPT inconclusive, TDP1 cell noCPT inconclusive
CCOC(=O)CNC(=O)CSc1nnc(C)c(=O)[nH]1	none
O=C(O)c1ccc(N=Cc2c(O)ccc3ccccc23)cc1	none
Cc1ccc(C(=O)NCCc2nnc3ccc(SCC(=O)NCc4ccc(F)cc4)nn23)cc1	none
O=C(COc1ccccc1)Nc1ccc(C(=O)OCc2cc(=O)n3nc(C4CC4)sc3n2)cc1	none (no result: S-ASM inh, IL1B secr inh)
CC(C)c1ccc(Nc2c(-c3ccc(N4CCOCC4)cc3)nc3ncccn23)cc1	TGFb inhibitor inconclusive (no result: S-ASM inh, IL1B secr inh)
